# Values without a mark were called inactive. For some assays here: Measured potencies and affinities stand elsewhere. The source made the active and inactive calls. Unless noted, the rule behind the calls is not given here.
# Legend:
# [1] = antimalarial activity against Dd2 strain (AID 2302;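 active = growth inhibition above 50% at the single 2 µM test dose, taken to imply half-maximal potency below 2 µM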;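 note: 0% = DMSO untreated growth and 100% = chloroquine plus artemisinin killed control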); details: P. falciparum Dd2 in RBCs, LDH growth readout, 72 h; at 2 µM; stronger effect = higher value
# [2] = human hepatoma cell viability loss – ATP luminescence, cytotoxicity control for P. falciparum antimalarial project, primary screen (AID 2303;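 active = inhibition above 50%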;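 note: 0% = DMSO wells and 100% = digitonin-killed cells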); details: HepG2 viability, 24-48 h, at 10 µM, stronger effect = higher value
# [3] = target: L-lactate dehydrogenase (Plasmodium falciparum (isolate CDC / Honduras)) (UniProt Q27743); experiment: PfLDH activity inhibition – cell lysate, 3D7 strain, counter-screen for P. falciparum growth inhibition project (AID 2304);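 note: 0% = vehicle and 100% = reference inhibitor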; details: P. falciparum 3D7 crude extract, LDH APAD/NBT absorbance; at 2 µM; stronger effect = higher value
# L-lactate dehydrogenase (Plasmodium falciparum (isolate CDC / Honduras)), sequence (Q27743 whole entry, looked up): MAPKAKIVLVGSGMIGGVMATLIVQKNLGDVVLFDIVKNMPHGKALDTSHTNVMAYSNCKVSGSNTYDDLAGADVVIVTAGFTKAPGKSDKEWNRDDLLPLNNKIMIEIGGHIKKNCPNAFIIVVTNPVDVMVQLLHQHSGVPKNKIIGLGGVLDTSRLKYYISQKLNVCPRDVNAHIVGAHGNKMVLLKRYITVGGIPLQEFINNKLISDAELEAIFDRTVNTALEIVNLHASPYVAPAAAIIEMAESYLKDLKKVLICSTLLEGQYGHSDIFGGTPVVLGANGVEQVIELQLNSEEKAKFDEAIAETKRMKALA
# [4] = inhibition of 3D7 malaria parasite growth – strain 3D7 (AID 2306);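 note: 0% = DMSO wells and 100% = chloroquine plus artemisinin control wells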; details: P. falciparum 3D7 erythrocytic growth, LDH absorbance, 72 h; at 2 µM; stronger effect = higher value
# [5] = target: Calcium-dependent protein kinase 1 (Plasmodium falciparum (isolate 3D7)) (UniProt P62344); experiment: PfCDPK1 kinase inhibitors, biochemical, TCAMS library (AID 1159585; cut-off not given, nearly all actives have IC50 up to about 0.98 µM;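 note: inhibitors leave more ATP so luminescence rises with inhibition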); details: recombinant PfCDPK1, Kinase-Glo ATP depletion luminescence
# Calcium-dependent protein kinase 1 (Plasmodium falciparum (isolate 3D7)), sequence (P62344 whole entry, looked up): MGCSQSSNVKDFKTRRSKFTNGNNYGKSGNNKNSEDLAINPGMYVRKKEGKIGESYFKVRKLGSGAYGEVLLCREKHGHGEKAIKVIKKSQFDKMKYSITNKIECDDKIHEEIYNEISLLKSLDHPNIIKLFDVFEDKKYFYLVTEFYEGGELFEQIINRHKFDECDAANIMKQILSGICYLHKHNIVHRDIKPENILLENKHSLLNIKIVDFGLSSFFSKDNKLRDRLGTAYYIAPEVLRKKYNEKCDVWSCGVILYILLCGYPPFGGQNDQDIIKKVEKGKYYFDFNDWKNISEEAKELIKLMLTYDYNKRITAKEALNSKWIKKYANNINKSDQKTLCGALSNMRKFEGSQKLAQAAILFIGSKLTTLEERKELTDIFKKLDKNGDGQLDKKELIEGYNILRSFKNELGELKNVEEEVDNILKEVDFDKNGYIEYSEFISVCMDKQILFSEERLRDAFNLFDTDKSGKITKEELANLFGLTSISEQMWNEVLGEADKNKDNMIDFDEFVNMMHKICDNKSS
# [6] = target: Plasmodium falciparum protein kinase 6 (PK6, PF3D7_1337100) (UniProt Q8IDW1); experiment: PfPK6 kinase inhibitors, biochemical, TCAMS library (AID 1159586); details: recombinant PfPK6, Kinase-Glo ATP depletion luminescence
# Plasmodium falciparum protein kinase 6 (PK6, PF3D7_1337100), sequence (Q8IDW1 1-305): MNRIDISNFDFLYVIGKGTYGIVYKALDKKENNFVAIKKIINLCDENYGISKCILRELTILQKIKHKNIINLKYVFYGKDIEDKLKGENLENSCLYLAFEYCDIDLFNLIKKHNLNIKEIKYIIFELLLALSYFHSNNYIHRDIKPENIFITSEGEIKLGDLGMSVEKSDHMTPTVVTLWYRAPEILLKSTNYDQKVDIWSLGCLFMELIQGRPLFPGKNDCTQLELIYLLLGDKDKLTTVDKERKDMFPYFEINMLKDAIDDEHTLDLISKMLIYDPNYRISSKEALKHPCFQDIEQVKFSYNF
# [7] = target: Protein kinase 7 (PK7), Plasmodium falciparum 3D7 (PF3D7_0213400) (UniProt Q7YTF7); experiment: inhibition of Plasmodium PK7 catalytic activity – biochemical, TCAMS antimalarial set, Kinase-Glo luminescence (AID 1159587); details: recombinant PfPK7, Kinase-Glo ATP depletion luminescence
# Protein kinase 7 (PK7), Plasmodium falciparum 3D7 (PF3D7_0213400), sequence (Q7YTF7 1-343): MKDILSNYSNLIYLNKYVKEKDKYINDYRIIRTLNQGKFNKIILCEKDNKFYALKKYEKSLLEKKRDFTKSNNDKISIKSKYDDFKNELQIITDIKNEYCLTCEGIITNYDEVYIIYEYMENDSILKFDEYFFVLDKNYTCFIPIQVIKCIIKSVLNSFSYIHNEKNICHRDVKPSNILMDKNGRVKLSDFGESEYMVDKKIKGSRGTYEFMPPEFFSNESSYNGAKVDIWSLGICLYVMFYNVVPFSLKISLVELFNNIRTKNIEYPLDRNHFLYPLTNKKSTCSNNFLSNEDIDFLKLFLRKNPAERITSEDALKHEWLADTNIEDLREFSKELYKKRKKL
# [8] = target: Calcium-dependent protein kinase 4 (Plasmodium falciparum (isolate 3D7)) (UniProt Q8IBS5); experiment: PfCDPK4 kinase inhibitors, biochemical, TCAMS library (AID 1159588; cut-off not given, nearly all actives have IC50 up to about 0.91 µM); details: recombinant PfCDPK4, Kinase-Glo ATP depletion luminescence
# Calcium-dependent protein kinase 4 (Plasmodium falciparum (isolate 3D7)), sequence (Q8IBS5 whole entry, looked up): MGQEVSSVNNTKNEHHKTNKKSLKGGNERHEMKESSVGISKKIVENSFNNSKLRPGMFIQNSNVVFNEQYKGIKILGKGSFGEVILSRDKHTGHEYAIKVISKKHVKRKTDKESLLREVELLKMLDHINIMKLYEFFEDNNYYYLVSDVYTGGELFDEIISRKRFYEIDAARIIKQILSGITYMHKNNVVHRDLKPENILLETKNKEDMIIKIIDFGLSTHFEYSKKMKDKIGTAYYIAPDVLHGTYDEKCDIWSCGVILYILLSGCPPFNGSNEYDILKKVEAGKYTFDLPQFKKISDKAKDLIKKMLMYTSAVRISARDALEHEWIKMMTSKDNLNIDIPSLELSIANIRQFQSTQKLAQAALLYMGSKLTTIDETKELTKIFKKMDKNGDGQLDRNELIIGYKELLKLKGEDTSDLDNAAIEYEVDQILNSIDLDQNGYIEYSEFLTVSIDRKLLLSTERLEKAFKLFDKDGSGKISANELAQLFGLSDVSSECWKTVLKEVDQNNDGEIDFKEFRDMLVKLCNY
Structure (SMILES),growth inhibition [1],inhibition [2],inhibition [3],growth inhibition [4],outcome [5],outcome [6],outcome [7],outcome [8]
CC(=O)Nc1ccc(NC(=O)c2cc(-c3cc(Cl)ccc3O)n[nH]2)cc1,100% (active),1%,-2%,100% (active),inactive,inactive,inactive,inactive
Cn1cnc(CCNC(=O)c2ccc(-c3cccc(-c4nc5ccc(C(F)(F)F)cc5[nH]4)c3)cc2)c1,93% (active),25%,3%,101% (active),inactive,inactive,inactive,inactive
O=C(Nc1ccc(Cl)c(Cl)c1)Nc1cc(C(F)(F)F)ccc1Cl,85% (active),-1%,-4%,101% (active),inactive,inactive,inactive,inactive
NOCCCCOc1ccc(Br)cc1,-1%,0%,-2%,99% (active),inactive,inactive,inactive,inactive
Clc1ccc2c(NCc3ccc4c(c3)OCO4)ccnc2c1,97% (active),6%,1%,101% (active),inactive,inactive,inactive,inactive
Cn1nccc1C(=O)NCCNCc1ccc(-c2ccc(-c3nc4ccc(C(F)(F)F)cc4[nH]3)s2)cc1,99% (active),48%,-5%,101% (active),inactive,inactive,inactive,inactive
CCCOc1ccc(NC(=O)c2cccs2)cc1Cl,86% (active),1%,-4%,88% (active),inactive,inactive,inactive,inactive
CCCCCc1cc(OC(=O)CCCN(CC)CC)c2c(c1)OC(C)(C)C=C2C1=CCN(Cc2ccc3ccccc3c2)CC1,92% (active),94% (active),-2%,100% (active),inactive,inactive,inactive,inactive
CCN(CC)CCN(Cc1ccc(-c2ccc(C(F)(F)F)cc2)nc1)C(=O)Cn1cc(Cc2cnn(C)c2)c(=O)n2nc(-c3ccccc3)cc12,95% (active),35%,-3%,97% (active),inactive,inactive,inactive,inactive
NC(=O)c1cccc(C(=O)Nc2cccc(-c3ccc(-c4nc5ccc(C(F)(F)F)cc5[nH]4)cc3)c2)c1,78% (active),83% (active),-1%,100% (active),inactive,inactive,inactive,inactive
CC(C)N1CCN(c2ccc(OCCCCN3CCN(c4cccc(Cl)c4Cl)CC3)c(C(F)(F)F)c2)CC1,28%,64% (active),4%,101% (active),inactive,inactive,inactive,inactive
CNCCNCc1cccc(-c2ccc(-c3nc4ccc(C(F)(F)F)cc4[nH]3)s2)c1,85% (active),31%,4%,98% (active),inactive,inactive,inactive,inactive
NC(=O)Nc1ccc2cn[nH]c2c1,-2%,4%,-3%,97% (active),inactive,inactive,inactive,inactive
c1ccc(Nc2nc(-c3ccccn3)cs2)nc1,93% (active),45%,2%,87% (active),inactive,inactive,inactive,inactive
Cn1cnc2c(SCc3ccccc3OCc3ccccc3)ncnc21,34%,6%,-3%,86% (active),inactive,inactive,inactive,inactive
Cn1cnc(CCNC(=O)c2ccc(-c3ccc(-c4nc5ccc(F)cc5[nH]4)cc3)cc2)c1,15%,17%,0%,92% (active),inactive,inactive,inactive,inactive
Nc1ccn([C@@H]2O[C@H](COC(c3ccccc3)(c3ccccc3)c3ccccc3)[C@@H](O)[C@@H]2O)c(=O)n1,2%,26%,1%,93% (active),inactive,inactive,inactive,inactive
CCC[C@@H]([C@@H](CC1CCCCC1)C(=O)N[C@@H](CCOC(=O)NCC)C(=O)Nc1nccs1)N(O)C=O,79% (active),-13%,-7%,101% (active),inactive,inactive,inactive,inactive
O=C(/C=C/c1ccccc1Cl)NC1CCC(CN2CCC(c3c[nH]c4ccncc34)CC2)CC1 (stereo not given),100% (active),19%,-2%,100% (active),inactive,inactive,inactive,inactive
Cc1cccc2[nH]c(-c3ccc(-c4ccc(CN5CCN(CC6CCCN(C)C6)CC5)cc4)cc3)nc12 (stereo not given),99% (active),91% (active),-7%,101% (active),inactive,inactive,inactive,inactive

Structure (SMILES),growth inhibition [1],inhibition [2],inhibition [3],growth inhibition [4],outcome [5],outcome [6],outcome [7],outcome [8]
O=C(NCCc1ccccc1F)c1ccc(N2CCN(c3ccncc3)CC2)cn1,18%,8%,-2%,93% (active),inactive,inactive,inactive,inactive
Clc1ccccc1/C=C/c1cncnc1Nc1ccc2nc(Cc3ccccc3)[nH]c2c1,26%,4%,-1%,96% (active),inactive,inactive,inactive,inactive
CCCNC(=O)Nc1cc2cc(-c3cccc(CN4CCCCC4)c3)ccc2n2c(C)nnc12,50% (active),60% (active),0%,100% (active),inactive,inactive,inactive,inactive
Nc1nc(N)c2c(ccc3nn(C4CCCC4)cc32)n1,3%,44%,-1%,97% (active),inactive,inactive,inactive,inactive
CC(=O)Nc1ccc(OCCCCN(Cc2ccccc2C(F)(F)F)c2ccc(C#N)c(C(F)(F)F)c2)cc1,47%,-3%,1%,80% (active),inactive,inactive,inactive,inactive
CN(CCC(CCN1CCC(c2c[nH]c3ccccc23)CC1)c1ccccc1)C(=O)Nc1ccc(Cl)c(Cl)c1 (stereo not given),21%,50% (active),3%,91% (active),inactive,inactive,inactive,inactive
COc1ccc(NC(=O)/C=C/c2ccccc2Cl)cc1OCCN1CCC(NCc2cccnc2)CC1,88% (active),12%,1%,101% (active),inactive,inactive,inactive,inactive
Cc1ccccc1CNc1noc(-c2c(-c3ccccc3)noc2C)n1,70% (active),-4%,-2%,94% (active),inactive,inactive,inactive,inactive
CCCc1cc(Cc2cnc(N)nc2N)cc(CC)c1O,-3%,56% (active),-3%,87% (active),inactive,inactive,inactive,inactive
CCN(CCNc1nc(NCCc2cnc[nH]2)nc(N(CCC#N)Cc2ccccc2)n1)c1cccc(C)c1,92% (active),13%,-3%,101% (active),inactive,inactive,inactive,inactive
CCCC(N)C(=O)NC1CCN(c2c(F)c(N)c3c(=O)c(C(=O)O)cn4c3c2Oc2ccccc2-4)C1 (stereo not given),98% (active),66% (active),-5%,98% (active),inactive,inactive,inactive,inactive
N=C(N)c1ccc(NC(=O)c2cc(Sc3ccc(O)c(C(=O)Nc4ccc(C(=N)N)cc4)c3)ccc2O)cc1,87% (active),11%,2%,93% (active),inactive,inactive,inactive,inactive
CCn1cc(C=C2Oc3c(ccc(O)c3CN3CCCCC3)C2=O)c2ccccc21,99% (active),-9%,-3%,101% (active),inactive,inactive,inactive,inactive
CC(=O)Nc1ccc(NC(=O)c2cc(-c3ccc(C)cc3O)n[nH]2)cc1,78% (active),-3%,-6%,101% (active),inactive,inactive,inactive,inactive
COc1ccc(CCNCCCCCCNCCc2ccc(Cl)c3ccccc23)cc1OC,28%,100% (active),6%,100% (active),inactive,inactive,inactive,inactive
Cn1nccc1C(=O)NCCNCc1cccc(-c2cccc(-c3nc4ccc(F)cc4[nH]3)c2)c1,7%,38%,0%,100% (active),inactive,inactive,inactive,inactive
Cc1cccc(-n2nc(C)c3c2NC(=O)CC3C(=O)c2ccc(Cl)s2)c1 (stereo not given),85% (active),13%,-1%,92% (active),inactive,inactive,inactive,inactive
CC1(C(=O)Nc2ccc([N+](=O)[O-])cc2O)CC2c3ccccc3C1c1ccccc12 (stereo not given),16%,37%,3%,98% (active),inactive,inactive,inactive,inactive
CC(C)c1ccc(CN2CCC(CNC(=O)c3cc(-c4ccc(N(C)C)cc4)cs3)C2)cc1 (stereo not given),32%,36%,5%,83% (active),inactive,inactive,inactive,inactive
COc1ccc2nccc(NC(=O)OC3CCC(NCc4ccc5c(n4)NC(=O)CS5)CC3)c2c1 (stereo not given),39%,9%,-6%,98% (active),inactive,inactive,inactive,inactive

# Reference: PubChem BioAssay
